The whole screen tested about 410,000 compounds, of which about 6,400 (1.6%) were called active. Where a call stands in place of a potency, no number is given. Another 20% or so got no clear call; they are omitted. The sample holds actives, similar compounds and a random draw of the others, so the mix is not that of the screen. Calls come from the whole dose curve; as a rule, active = well fitted inhibition curve with a large enough effect; inconclusive = small, poorly fitted or top-dose-only effect; inactive = no such curve, though single readings can be large or run the other way.
What follows are compounds tested against Glucagon-like peptide 1 receptor (Homo sapiens) (UniProt P43220) (assay: qHTS of GLP-1 Receptor Inverse Agonists (Inhibition Mode)). Details: HEK293 GLP-1R CRE-luciferase, luminescence, 24 h, GLP-1R form is constitutively active; series mostly up to 38.3 µM.
Glucagon-like peptide 1 receptor (Homo sapiens), sequence (P43220 whole entry, looked up): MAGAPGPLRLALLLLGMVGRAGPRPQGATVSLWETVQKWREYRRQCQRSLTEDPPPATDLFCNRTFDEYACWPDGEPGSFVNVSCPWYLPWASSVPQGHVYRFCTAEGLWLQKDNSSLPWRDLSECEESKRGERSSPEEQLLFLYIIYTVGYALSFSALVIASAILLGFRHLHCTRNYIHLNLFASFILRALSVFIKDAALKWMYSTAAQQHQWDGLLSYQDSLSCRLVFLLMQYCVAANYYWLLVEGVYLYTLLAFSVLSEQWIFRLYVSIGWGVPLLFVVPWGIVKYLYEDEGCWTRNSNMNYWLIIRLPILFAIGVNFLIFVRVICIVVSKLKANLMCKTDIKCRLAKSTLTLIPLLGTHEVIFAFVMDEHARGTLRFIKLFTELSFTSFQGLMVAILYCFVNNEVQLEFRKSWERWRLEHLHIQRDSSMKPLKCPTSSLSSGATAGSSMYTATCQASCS
In short: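 Cells are plated, allowed 12 hours at 37 deg C, then treated with compounds for 24 hr before luciferase detection reagent is added and luminescence is read after 12 min at room temperature. The HEK293 line carries constitutively active GLP-1R with a cAMP-responsive reporter.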
In the case of CCCn1c(C(O)c2cc(OC)ccc2OC)nc2ccccc21 (configuration not stated), the Potency is reported as “inactive”. With COc1ccc([C@H]2C[C@@H](n3cc(COC(=O)c4ccccc4)nn3)[C@H](O)CN2C(=O)c2cccs2)cc1 the Potency was “inactive”. In the case of COc1cccc(CC(=O)Nc2ccc(-c3csc(C)n3)cc2)c1, the Potency is reported as “inactive”. In the case of CCCN(CC(=O)Nc1ccccc1C)C(=O)c1ccc2[nH]c3c(c2c1)CC(C)CC3 (configuration not stated), the Potency is reported as 5.62 µM (active). For NS(=O)(=O)c1cccc(NC(=O)CSc2nc3ccccc3n2-c2ccccc2)c1, the activity change, negative = inhibition was 33.1% [at 7.66 µM] (inactive). With CCOC(=O)C1C(C)C(C(C)(C)C)N(S(=O)(=O)c2ccc(C)cc2)C1c1ccccc1 (configuration not stated) the Potency was “inactive”. For FC(F)(F)c1cccc(Cc2noc(CN3CCC(N4CCCCC4)CC3)n2)c1, the Potency was 5.62 µM (active). For O=C(Nc1nnc(-c2ccccc2F)s1)c1ccccc1F, the Potency was “inactive”. In the case of O=C(O)c1ccccc1Cc1ccc(F)c2ccccc12, the Potency is reported as “inactive”. In the case of Cc1csc(SCC(=O)Nc2ccc(C)c(S(=O)(=O)N(C)C)c2)n1, the Potency is reported as “inactive”. In the case of CCc1cc(=O)oc2c(C)c(OCC(=O)NCCN3CCOCC3)ccc12, the Potency is reported as “inactive”. COc1ccc(C(=O)Nc2sc(C)c(C)c2CN2CCOCC2)cc1 was tested, and the Potency was “inactive”. In the case of COc1ccc(C(O)C(O)(C(=O)OC(C)C)c2ccc(C)cc2)cc1 (configuration not stated), the Potency is reported as “inactive”. O=C(NCc1ccccc1)C1c2ccccc2OCC(=O)N1C1CC1 (configuration not stated) was tested, and the Potency was “inactive”. In the case of COc1cc(C2CC(=O)c3cnc(NC(C)=O)nc3C2)cc(OC)c1OC (configuration not stated), the Potency is reported as “inactive”. With COc1cccc(-c2nc3nc(C)cc(C)n3c2NC2CCCCC2)c1 the Potency was “inactive”. In the case of Clc1ncn(CCOc2ccccc2)c1Cl, the activity change, negative = inhibition is reported as 15.4% [at 0.307 µM] (inactive). In the case of COCCCN1C(=O)C(CC(=O)NCc2cccs2)CC(C(=O)N2CCOCC2)=C1C (configuration not stated), the Potency is reported as “inactive”. In the case of Cc1ccc2c(c1)C1CN(C)CCC1N2S(=O)(=O)c1ccc(Oc2ccc([N+](=O)[O-])cc2)cc1 (configuration not stated), the Potency is reported as 11.2 µM (active). In the case of O=C(CSc1ccccc1)Nc1cc(Cl)ccc1Oc1ccccc1, the Potency is reported as 11.2 µM (active). With CCN1CCCC1CNC(=O)c1ccc2c(c1)NC(=O)/C(=C\c1ccccc1F)S2 (configuration not stated) the Potency was 11.2 µM (active). For CCOC(=O)N1C(=O)C[C@](Sc2ccc(C)cc2)(C(=O)OC)[C@H]1c1ccccc1, the Potency was “inactive”. With Cn1c(Nc2ccc(F)cc2)nc2cc(-c3ccsc3)sc2c1=O the Potency was “inactive”. For COCCCn1cc(CN2CC(N(C)C)CS2(=O)=O)nn1 (configuration not stated), the Potency was “inactive”. CN(Cc1ccccc1F)c1cc2c(c3c1ccn3C)C1CCC2O1 (configuration not stated) was tested, and the Potency was “inactive”. With O=C1[C@H]2[C@@H](c3ccc(F)cc3)N3C(=O)N(c4ccc(C(F)(F)F)cc4)C(=O)[C@@]3(Cc3ccccc3)[C@H]2C(=O)N1C1CCCCC1 the Potency was 2.24 µM (active). In the case of CCOC(=O)c1cnn2c(SC)ncnc12, the Potency is reported as “inactive”. For CCCS(=O)(=O)NC(=O)C1(C)CCN(C(=O)c2sccc2C)C1 (configuration not stated), the Potency was “inactive”. For COC(=O)NC1(C(F)(F)F)NC(=O)N(C2CCCCC2)C1=O (configuration not stated), the Potency was “inactive”. For NC(=O)CSc1nnc(-c2cccc(S(=O)(=O)N3CCOCC3)c2)o1, the Potency was “inactive”. In the case of CCCNC(=O)c1cc(C2CCCN(C(=O)c3ccc4c(c3)CCO4)C2)on1 (configuration not stated), the Potency is reported as “inactive”. With Cc1ccc(NS(=O)(=O)c2ccc(C)c(NC(=O)COc3ccc4ccccc4c3)c2)c(C)c1 the Potency was 5.01 µM (active). In the case of Cc1nc2ccccc2c(=O)n1NC(=O)c1ccccc1, the Potency is reported as “inactive”. O=C(c1cccs1)N1C[C@H](n2cc(C3CC3)nn2)[C@@H](O)C[C@@H]1c1ccccc1 was tested, and the Potency was “inactive”. With O=C(NCc1nnnn1-c1ccc(Cl)cc1)c1ccc2c(c1)OCO2 the Potency was “inactive”. With COc1ccc(-c2ccc3c(c2)C2CC3CCN2CCC#N)cc1 (configuration not stated) the Potency was “inactive”. CC1(C)CN(Cc2cccnc2)C(=O)[C@H]1CC(=O)Nc1ccc(Br)cc1 was tested, and the Potency was “inactive”. For CC(C)CCNC(=O)c1[nH]c(C(F)(F)F)nc1-c1ccccc1, the Potency was “inactive”. For Cc1noc(C)c1C(=O)N1CCC1(C)C(=O)NS(=O)(=O)c1ccc(C#N)cc1 (configuration not stated), the Potency was “inactive”. For Cc1ccccc1S(=O)(=O)N1[C@@H](c2cccc(Cl)c2)C(C(=O)OC(C)(C)C)=CC[C@H]1c1ccc(Cl)cc1, the Potency was “inactive”. For Cc1cc2ncn(CCCCOc3ccccc3)c2cc1C, the Potency was 10 µM (active). In the case of Cc1nnsc1C(=O)Nc1cccc(Cl)c1C, the Potency is reported as “inactive”. For OC[C@@H]1CN(Cc2ccc(-c3ccccc3)cc2)C[C@H](n2cnc3c(NC4CCCC4)ncnc32)O1, the Potency was 8.91 µM (active). CCc1ccccc1NC(=S)N(CCN1CCCCCC1)Cc1ccco1 was tested, and the Potency was “inactive”. In the case of CC1C(=O)N(Cc2cn(Cc3ccco3)nn2)CCS(=O)(=O)N1Cc1ccc(-c2cccc(CO)c2)cc1 (configuration not stated), the Potency is reported as “inactive”. In the case of O=C(CC[C@H]1O[C@@H](n2ccc(=O)[nH]c2=O)[C@H](O)[C@@H]1O)N[C@H](Cc1ccccc1)C(=O)NCc1ccco1, the Potency is reported as “inactive”. In the case of Cc1ccc(CCNC(=O)C2CCN(c3nnc(-n4cccc4CNc4ccc(C)cc4)s3)CC2)cc1, the Potency is reported as 4.47 µM (active). In the case of C[C@@H]1CN([C@H](C)CO)C(=O)CCCn2cc(nn2)CO[C@H]1CN(C)S(C)(=O)=O, the Potency is reported as “inactive”. Nc1[nH]c(C(=O)c2ccccc2)c(-c2ccncc2)c1C(=O)NCc1cccc2ccccc12 was tested, and the Potency was “inactive”. With Cc1ccc(C(=O)OCC(=O)NC2CCCCCCC2)cc1C the Potency was “inactive”. CN1CCn2cnc(C(=O)NCC(=O)OC(C)(C)C)c2C1=O was tested, and the Potency was “inactive”. In the case of O=C1NC[C@H](Cc2ccc(O)cc2)N(C[C@H]2CCCN2C[C@H](Cc2ccccc2)N2C[C@H](Cc3ccccc3)N(CCc3ccccc3)C(=O)C2=O)C1=O, the Potency is reported as “inactive”. For CCCCCCN1C[C@@H](O)[C@H](n2cc(COC(=O)c3ccccc3)nn2)C[C@@H]1c1ccc(Cl)cc1, the Potency was “inactive”. CCC(=O)c1ccc(OCC(=O)N(CC)CC2COc3ccccc3O2)cc1 (configuration not stated) was tested, and the Potency was “inactive”. With O=C(OCC(=O)N1CCCCCC1)c1cccc(Cl)c1Cl the Potency was “inactive”. In the case of CCCNC(=O)C1(C)CCCN(C(=O)c2oc3ccccc3c2C)C1 (configuration not stated), the Potency is reported as “inactive”. In the case of CC1(C(=O)O)CCN1C(=O)/C=C/c1ccccc1 (configuration not stated), the Potency is reported as “inactive”. For OCCN1CCN(c2nnc(-c3ccccc3)c3ccccc23)CC1, the Potency was “inactive”. O=C(NCc1ccccc1)C(c1ccc(F)cc1)N1CCN(C(=O)C2CCCO2)CC1 (configuration not stated) was tested, and the Potency was “inactive”. CCOc1ccccc1NC(=O)CCS(=O)(=O)c1cccc2nsnc12 was tested, and the Potency was “inactive”. O=[N+]([O-])c1ccc(N2CCN(CC(O)COc3ccccc3)CC2)cc1 (configuration not stated) was tested, and the Potency was “inactive”. In the case of CCCCc1nc2ccc(F)cc2cc1C, the Potency is reported as “inactive”. For Cc1nc2ccccn2c(=O)c1NC(=O)c1ccc(Br)o1, the Potency was “inactive”. For O=C1C[C@@H]2c3c(cccc3CN1Cc1ccccc1)C[C@@H](O)[C@H]2O, the Potency was “inactive”. For O=C1NC(Cc2ccccc2)c2nc3ccc(Br)cc3c(=O)n2-c2cc3ccccc3cc21 (configuration not stated), the Potency was “inactive”. With CCOc1ccccc1/C=N/Nc1nc2ccccc2o1 the Potency was “inactive”. In the case of Cc1cccc(C)c1NC(=O)COC(=O)c1c(C)nn(-c2ccccc2)c1C, the Potency is reported as “inactive”. For COc1ccc(CCNC(=O)C(=O)NCC2CCCN2S(=O)(=O)c2cccs2)cc1OC (configuration not stated), the Potency was “inactive”. O=C(CN1CCN(Cc2ccccc2)CC1)NC(c1ccccc1)c1ccccc1 was tested, and the Potency was 10 µM (active). For CN1OC[C@@H]2CN(C(=O)c3ccc(-c4ccccc4)cc3)[C@H](c3ccc(-c4cccc(F)c4)cc3)C[C@@H]21, the Potency was “inactive”. CCC(C)Sc1nc2c(c(=O)[nH]c(=O)n2C)n1CC(O)COc1cccc2ccccc12 (configuration not stated) was tested, and the Potency was “inactive”. For CCCc1c(C(=O)Nc2ccc(F)cc2)cnn1-c1ccccc1, the Potency was 10 µM (active). In the case of OC[C@@H]1CN(Cc2ccc3c(c2)OCO3)C[C@H](n2cnc3c(NCc4ccco4)ncnc32)O1, the Potency is reported as “inactive”. For Cc1ccc(Cl)cc1NC(=O)COC(=O)CC(C)(C)C, the Potency was “inactive”. With Cc1ccc(C(=O)N[C@H](C(=O)N2CCN(c3ncccn3)CC2)C(C)C)cc1 the Potency was “inactive”. CC(C)(C)NC(=O)Cn1nnc(-c2ccccc2Cl)n1 was tested, and the Potency was “inactive”. In the case of COC(=O)C[C@@H]1C=C[C@@H](NC(=O)c2ccc3c(c2)OCO3)[C@@H](CO)O1, the Potency is reported as “inactive”. In the case of COc1ccccc1OCC(O)CN1CCOCC1 (configuration not stated), the Potency is reported as “inactive”. In the case of CCCNC(=O)c1cc2c(c(-c3cccc(-c4ccc(C#N)cc4)c3)n1)[C@@H](CCO)N(C(=O)CC)C2, the Potency is reported as “inactive”. With COC(=O)[C@H]1[C@H]2C[C@H]3c4[nH]c5ccccc5c4CCN3C[C@@H]2CC[C@@H]1O the Potency was “inactive”. For Cc1ccc(-n2ncc3c2CCCC3NC(=O)c2cnccn2)cc1C (configuration not stated), the Potency was “inactive”. With COc1ccccc1NC(=O)CSc1nnc(-c2ccoc2C)n1CCc1ccccc1 the Potency was 7.94 µM (active). CC(C)c1cc(C(=O)N(C)C2CCCN(Cc3ccccc3F)C2)n(C)n1 (configuration not stated) was tested, and the Potency was “inactive”. For O=C(Nc1ccc(Cl)cc1)c1csc([C@@H]2O[C@H](CO)[C@H](O)[C@H](O)[C@H]2O)n1, the Potency was “inactive”. CCOc1ccc(S(=O)(=O)N(CC(=O)NCC(F)(F)F)Cc2ccco2)cc1 was tested, and the Potency was “inactive”. In the case of CSc1ccc(CNC(=O)C2(C)CCCN2C)cc1 (configuration not stated), the Potency is reported as “inactive”. CCc1nc2ccc(C(=O)N3CCN(S(=O)(=O)CC)CC3)cn2c1N(C=O)CCC(C)C was tested, and the Potency was “inactive”. In the case of Cc1ccc(NC(=O)Cn2sc3ccccc3c2=O)cc1, the Potency is reported as “inactive”. With Cn1nccc1C(=O)NC1CCCc2c1cnn2-c1ccc(F)cc1F (configuration not stated) the Potency was “inactive”. Nc1ncnc2c1ncn2[C@@H]1O[C@H](C(=O)N2CCSC2)[C@@H](O)[C@H]1O was tested, and the Potency was “inactive”. For CC1(C(=O)NS(=O)(=O)c2ccccc2Cl)CCN1C(=O)c1cccc(F)c1 (configuration not stated), the Potency was “inactive”. In the case of CCCCCCSc1ccc([C@@H]2[C@H]3C(=O)N(CC)C(=O)[C@H]3[C@]3(C(=O)OC)CCCCN23)cc1, the Potency is reported as “inactive”. In the case of COc1ccc(NC(=O)c2sc(=O)n(Cc3ccc(S(=O)(=O)N(C)C)cc3)c2C)cc1, the Potency is reported as “inactive”. With CN1CCN(C(=O)c2ccc(-c3cc4nc(NCc5cccnc5)n(C)c(=O)c4s3)cc2)CC1 the Potency was “inactive”. With COCCNc1ncnc2c1ncn2[C@H]1CN(CCN2CCOCC2)C[C@@H](CO)O1 the Potency was “inactive”. O=C1OCCC1=COCCCCOC=C1CCOC1=O was tested, and the Potency was “inactive”. O=C1CCC(=O)N1CCC(=O)N(C(=O)NC1CCCCC1)C1CCCCC1 was tested, and the Potency was “inactive”. In the case of COc1cccc(NC(=O)N(Cc2cn(C)c3ccccc23)C2CCCCCC2)c1, the Potency is reported as 10 µM (active). COc1cccc(CNc2nc(C(F)(F)F)nc3ccccc23)c1 was tested, and the Potency was 10 µM (active). In the case of O=C(Nc1ccccc1)Oc1cccc2cccnc12, the Potency is reported as 3.98 µM (active). For O=C(C1CCN(S(=O)(=O)c2ccc(Br)s2)CC1)N1CCN(C2CCCCC2)CC1, the Potency was 10 µM (active). CCCCn1nnnc1C1(C)CCC(=O)N1Cc1ccc(OC)c(OC)c1 (configuration not stated) was tested, and the Potency was “inactive”.

— PubChem BioAssay AID624417 (National Center for Advancing Translational Sciences (NCATS), 2012)
Note: nearly all actives have a fitted effect of over 55% in size.
Potency is the fitted concentration of half-maximal effect.
